TcdB GH inh = TcdB glycohydrolase inhibition; P18177; TcdB glycohydrolase enzymatic assay, plate reader; inhibition, % at 9.99 µM; 350,000 tested, 0.24% active; AID 652162; in the data active = inhibition above about 10%
FadD28 binding = M. tuberculosis FadD28 bisubstrate binding inhibition | FadD28 bisubstrate probe binding, fluorescence polarization | inhibition, % at 12.5 µM | 360,000 tested, 0.22% active | AID 588549; in the data active = inhibition above about 8.5%, passing the limit was not always enough; inconclusive = no clear call, values can overlap the other calls
BioA inh = BioA (M. tuberculosis) enzyme inhibition | 360,000 tested, 0.096% active | inhibition, % at 9.99 µM | purified M. tuberculosis BioA enzyme, plate reader; in the data active = inhibition above about 40%; inconclusive = no clear call, values can overlap the other calls
BH1578 lux ind = quorum light induction in luxS cqsA deficient V. cholerae | V. cholerae BH1578 lux reporter, luminescence, 6 h | activation, % at 18.7 µM | 350,000 tested, 0.16% active | AID 588436; in the data active = activation mostly above about 9.7%, no sharp cut-off; inconclusive = no clear call, values can overlap the other calls; inactive = mostly below about 3.7%
An asterisk follows results filed as active; i = inactive; ? = inconclusive; nt = no result given. Compounds with a hit are over-represented: about 0.54% of the library has one in this group of screens.

SMILES | TcdB GH inh | FadD28 binding | BioA inh | BH1578 lux ind
C[C@@H]1CN([C@H](C)CO)C(=O)Cc2cc(NC(=O)Nc3ccc4c(c3)OCO4)ccc2O[C@H]1CN(C)Cc1ccc(Oc2ccccc2)cc1 | 0.6 | nt | 6.4 | nt
COc1ccc(C#Cc2cnc3c(c2)C(=O)N([C@H](C)CO)C[C@@H](C)[C@H](CN(C)C(=O)CC2CC2)O3)cc1 | 0.6 | nt | -0.5 | nt
COc1ccc(NC(=O)Nc2cccc3c2O[C@H](CN(C)C(=O)Nc2cccc4ccccc24)[C@H](C)CN([C@@H](C)CO)C3=O)cc1 | nt | nt | -0.8 | nt
Cc1ccc(C(=O)NCCSCc2ccc(Cl)cc2Cl)cc1[N+](=O)[O-] | 0.6 | 16.9* | nt | i
O=C(N/N=C/c1c(O)n(Cc2ccccc2)c(=O)c2ccccc12)c1cccnc1 | -2.8 | 10.6* | nt | i
CCc1cccc2c(C(=O)CN3C(=O)NC(C)(c4cccc5ccccc45)C3=O)c[nH]c12 (configuration not stated) | 0.6 | 19.4* | nt | -1.6
O=C(C[C@@H]1C[C@H]2c3cc(NS(=O)(=O)c4ccc(F)cc4)ccc3O[C@H]2[C@H](CO)O1)NC1CCCCC1 | 0.1 | nt | 0.5 | nt
O=C(CCN1C(=O)C2C3C=CC(C3)C2C1=O)NC1CCCc2ccccc21 (configuration not stated) | nt | 0.5 | -0.7 | 66.5*
O=C(O)c1[nH]c2ccccc2c1C(c1c(F)cccc1Cl)c1c(C(=O)O)[nH]c2ccccc12 | -0.4 | 24.1* | 0.4 | 0.7
CCCSc1nc2c([nH]1)c(=O)n(C)c(=S)n2C | 10.4* | -3.7 | nt | i
Cc1ccc(NC(=O)OC(C)N2CCCCC2)cc1NC(=O)OC(C)N1CCCCC1 (configuration not stated) | 11.3* | -1.5 | -1.8 | 1.0
O=C(CCN1C(=O)/C(=C/c2cccc(Br)c2)SC1=S)Nc1cccnc1 | 0.3 | -1.4 | nt | i
CO[C@@H](CN(C)C(=O)c1ccc2c(c1)OCO2)[C@H](C)CN([C@H](C)CO)S(=O)(=O)c1ccc(C)cc1 | 0.4 | nt | 3.4 | nt
COc1ccc(-c2nnn(CC(=O)NCc3ccc4c(c3)OCO4)n2)cc1OC | 0.7 | -3.2 | nt | -0.7
COc1ccc(S(=O)(=O)N2Cc3ccccc3CC2C(=O)Nc2ccc3c(c2)OCO3)cc1 (configuration not stated) | nt | -2.8 | -1.7 | -0.3
O=C(CN1C(=O)c2ccccc2C1=O)N(CCO)Cc1ccccc1 | 0.5 | 22.5* | -0.2 | -0.6
Cc1cc(N)n(-c2ccc(Oc3ccccc3)c(S(=O)(=O)O)c2)n1 | -1.1 | 13.9* | nt | i
CCCCNC(=O)C1CCN(S(=O)(=O)c2c(C)noc2/C=C\c2ccc(OC)cc2)CC1 | 84.9* | 0.3 | -5.0 | -0.6
COc1cc(OC)c(-c2c3cc(O)c(=O)cc-3oc3cc(O)c(O)cc23)cc1OC | 0.0 | 39.0* | nt | i
Cc1ccc(NC(=O)Nc2sc(=S)n(C)c2C)cc1 | nt | 11.1* | 0.0 | -0.3
CCc1cccc2c(C(=O)CN3C(=O)N(C)C4(CCCCC4)C3=O)c[nH]c12 | 1.5 | ? | 1.3 | -0.7
Cc1ccc(C)c(N(CC(=O)NC2CCCC2)C(=O)c2oc(C(C)(C)C)cc2C)c1 | 2.1 | -2.9 | 0.7 | -1.5
C[C@H]1CN([C@@H](C)CO)S(=O)(=O)c2ccc(C#CC3CCCC3)cc2O[C@@H]1CN(C)S(C)(=O)=O | 0.8 | nt | 2.5 | nt
C[C@H]1CN([C@@H](C)CO)C(=O)c2cc(NC(=O)Nc3cccc4ccccc34)ccc2O[C@@H]1CN(C)CC1CCCCC1 | -1.5 | nt | -0.4 | nt
O=C1CCCC/C1=C\Nc1ccc(C(=O)O)c(O)c1 | 0.3 | 30.7* | nt | i
SMILES | TcdB GH inh | FadD28 binding | BioA inh | BH1578 lux ind
O=C1NN(c2ccc(Br)cc2)C(=O)/C1=C\c1ccc(O)cc1O | -1.0 | 15.8* | 2.7 | -0.7
CCC(C)NC(=O)CSc1nc2cc(S(=O)(=O)N3CCOCC3)ccc2n1CC (configuration not stated) | 10.9* | -2.1 | nt | 12.4
O=C1c2ccccc2C(=O)c2c(O)c(O)cc(O)c21 | 1.3 | 46.7* | -3.8 | -2.8
CCC(=O)N[C@H]1C=C[C@H](CC(=O)NCC2CCCCC2)O[C@@H]1CO | -3.3 | nt | -1.8 | nt
Oc1ccc(-c2nc(-c3ccc(O)c(O)c3)cs2)cc1 | nt | 1.3 | nt | -0.3
CCc1cccc2c(C(=O)COC(=O)/C=C/c3ccc(O)c(OC)c3)c[nH]c12 | nt | 34.9* | -4.3 | i
S=c1nc(-c2cccc(Cl)c2)[nH][nH]1 | 14.2* | -2.6 | nt | -0.3
CC1=C(C#N)c2nc(N)c(C#N)c(C)c2/C1=C\c1ccc(OCC(=O)O)c(Cl)c1 | -1.5 | 14.2* | nt | -0.6

Compound activity deposited in PubChem BioAssay by Broad Institute.
